Screening data (PubChem)
Only some compounds are listed: those with a hit (about 6.9% of all), similar ones and a draw of the others.
M1 ag: M1 muscarinic receptor agonists, primary screen, CHO-M1 cells, Fluo-4 calcium, agonist mode | AID 626, 2007 | 64,000 tested, 3% active | B-score at 10 µM | Fluo-4 calcium fluorescence; stronger effect = higher value;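 active = fluorescence rise, raw or as B-score row- and column-corrected plate score, outside the 99.7% band of its plate's samples, either direction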
JNK3 inh: JNK3 kinase activity inhibitors, primary screen, biochemical, human, purified enzyme | Mitogen-activated protein kinase 10 (Homo sapiens), P53779 | HTS | inhibition, % at 8 µM | 60,000 tested, 0.61% active | AID 746, 2007; in the data active = inhibition above about 17%
FXIIa mix inh: human factor XIIa inhibitors, primary screen, biochemical, pooled compound mixtures, fluorogenic substrate | Coagulation factor XII (Homo sapiens), P00748 | purified FXIIa | 62,000 tested, 0.2% active | inhibition, % at 5 µM | AID 684, 2007
Target sequence (P00748 20-372 limits assumed): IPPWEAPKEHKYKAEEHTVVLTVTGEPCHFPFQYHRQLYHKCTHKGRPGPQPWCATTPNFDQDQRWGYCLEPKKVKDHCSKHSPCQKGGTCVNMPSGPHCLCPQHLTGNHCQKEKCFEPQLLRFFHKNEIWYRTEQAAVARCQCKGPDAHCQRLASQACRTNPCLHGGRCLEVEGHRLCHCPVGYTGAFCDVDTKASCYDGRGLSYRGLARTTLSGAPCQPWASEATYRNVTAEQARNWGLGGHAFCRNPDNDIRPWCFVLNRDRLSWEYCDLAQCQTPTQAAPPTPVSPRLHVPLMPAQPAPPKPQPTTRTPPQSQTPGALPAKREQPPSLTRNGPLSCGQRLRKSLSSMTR
Target sequence (P00748 373-615 limits assumed): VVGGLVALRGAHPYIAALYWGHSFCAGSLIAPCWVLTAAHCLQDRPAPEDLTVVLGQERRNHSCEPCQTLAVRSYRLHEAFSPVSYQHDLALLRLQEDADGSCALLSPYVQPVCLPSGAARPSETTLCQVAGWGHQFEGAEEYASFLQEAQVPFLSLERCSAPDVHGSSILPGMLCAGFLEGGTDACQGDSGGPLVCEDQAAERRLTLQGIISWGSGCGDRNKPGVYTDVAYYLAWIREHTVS
Her2 expr inh: inhibitors of Her2 protein expression, primary screen, SKBR-3 cells, AlphaScreen, 66K library. Receptor tyrosine-protein kinase erbB-2 (Homo sapiens), P04626. SKBR-3 HER2 protein level, 18-24 h; stronger effect = lower value. AID 645, 2007. HER2 level % of control, % at 10 µM. 65,000 tested, 0.69% active;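 active = HER2 level under 5% of the carrier-only control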;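 note: lower value means stronger loss of Her2 protein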
M1 antag: antagonists of rat M1 muscarinic receptor; Muscarinic acetylcholine receptor M1 (Rattus norvegicus), P08482; CHO-M1 cells, Fluo-4 calcium, ACh EC80 antagonist mode; stronger effect = lower value; B-score at 10 µM; 64,000 tested, 3.4% active;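 active = calcium fluorescence response, raw or row-and-column corrected B-score, differing from the plate sample mean either way at a set confidence level, mostly lower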
FXIa inh mix: FXIa protease inhibitors in compound pools, primary screen, biochemical, 10-compound mixtures; AID 680, 2007; 62,000 tested, 0.19% active; purified FXIa, fluorogenic substrate, pooled mixtures; Coagulation factor XI (Homo sapiens), P03951; inhibition, % at 5 µM;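 note: each value is inhibition by a whole ten-compound pool holding the compound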
M1 antag confirm: rat M1 muscarinic receptor antagonists, confirmation, CHO cells, Fluo-4 calcium, duplicate; shares compounds with M1 antag; ACh EC80 antagonism; stronger effect = lower value; calcium response (max-min fluorescence) at 10 µM; 1,700 tested, 43% active; AID 677, 2007;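 active = calcium response below the same-plate mean of wells given acetylcholine alone at its 80%-effect dose, minus 3 SD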
mGluR4 antag: human mGluR4 response to M1 antagonist hits, M1 allosteric modulator project, cell-based, antagonist mode, secondary assay 1. CHO-mGluR4 calcium flux, Fluo-4 fluorescence, glutamate EC80; stronger effect = lower value. 1,700 tested, 0.9% active. shares compounds with M1 antag. fluorescence response (max-min) at 10 µM. AID 678, 2007;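 active = fluorescence response below the plate's average for near-maximal glutamate wells, less 3 SD of those wells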;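 note: raw unnormalized fluorescence span taken in the window right after glutamate addition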
Each line names hits and unclear results; the compound was inactive in the other large screens (follow-up assays come after a bar, where shown). Cut-off read from the data, not from the text of the source, unless noted: active = inhibition above about 20% (passing the limit was not always enough); inactive = the rest.

CCOc1ccccc1OCc1nn2c(COc3ccccc3)nnc2s1	none
C=CCN(C)CCCNC(=O)/C=N/O	none
Cc1noc(C)c1C(=O)N1CCN(C(=O)c2sc3cc(Cl)ccc3c2Cl)CC1	M1 antag -4 | M1 antag confirm inactive | mGluR4 antag inactive
O=C(Cc1cn2ccsc2n1)Nc1nc2c(s1)CN(Cc1ccccc1)CC2	none
CCOC(=O)CN1C(=O)C(CC)Oc2ccc(Cl)cc21 (stereo not given)	M1 antag -3.6 (no result: JNK3 inh) | M1 antag confirm inactive | mGluR4 antag inactive
CCOC(=O)C1CCCN(C(=O)Cc2ccc(OC)c(OC)c2)C1 (stereo not given)	none
CCCC(=O)C1=C(O)C(C(=O)OC)C(C)(C)CC1=Nc1ccncc1 (stereo not given)	none
CSc1nnc2c(n1)OC(c1ccc(C(=O)O)cc1)N(C(C)=O)c1ccccc1-2 (stereo not given)	none
CCSc1nc2c([nH]c3ccccc32)c(=O)n1C	M1 antag -4.2 | M1 antag confirm inactive | mGluR4 antag inactive
Cc1nn(Cc2ccccc2Cl)c2sc(C(=O)NCCCn3ccnc3)cc12	M1 antag -7.9 | M1 antag confirm 287 | mGluR4 antag inactive
Cc1c(C(=O)NCC2CCCO2)oc2ccc(S(=O)(=O)N3CCCCC3)cc12 (stereo not given)	none
Cc1cc(NC(=O)Cn2nnc3sc4c(c3c2=O)CCCC4)no1	M1 antag -5 | M1 antag confirm inactive | mGluR4 antag inactive
Cc1nnc(SCC(=O)N2CCN(S(=O)(=O)c3ccccc3)CC2)n1Cc1ccccc1	M1 antag -6.4 | M1 antag confirm 350 | mGluR4 antag inactive
CN(C)C(CNc1nnnn1-c1ccccc1)c1ccco1 (stereo not given)	M1 antag -0.79 | M1 antag confirm inactive | mGluR4 antag inactive
COc1ccc(C2C(C(=O)c3sc(C)nc3C)=C(O)C(=O)N2CCN(C)C)cc1 (stereo not given)	M1 antag -11 | M1 antag confirm inactive | mGluR4 antag inactive
CCOC(=O)N1CCC2(CC1)CC(=O)c1c(ccc3oc(C(=O)O)c(C)c13)O2	M1 antag -3.3 | M1 antag confirm inactive | mGluR4 antag inactive
Cc1ccc(N2CC(c3nc4ccccc4n3C)CC2=O)cc1C (stereo not given)	M1 antag -4.1 | M1 antag confirm 447 | mGluR4 antag inactive
O=S(=O)(c1ccc(Br)s1)N1CCCCC1	none
O=C(CSc1nc2ccccc2s1)Nc1ncccn1	none
CCCCS/C(=C(/C#N)C(N)=O)c1cc2c([nH]1)CCCC2	M1 antag -6 | M1 antag confirm 140 | mGluR4 antag inactive
CC(C)Cc1nc2oc3c(N4CCN(C)CC4)ncnc3c2c2c1CCCC2	none
CCCN1Cc2cccc(C(=O)Nc3ccc(N4CCN(CC)CC4)cc3)c2C1=O	M1 antag -1.7 | M1 antag confirm 354 | mGluR4 antag inactive
O=C(NC1CCCCCCC1)c1ccccc1O	M1 antag -2.2 | M1 antag confirm inactive | mGluR4 antag inactive
COc1ccc(-c2cc(C(F)(F)F)nc(SCCC(=O)Nc3cc(C)on3)n2)cc1	none (no result: FXIIa mix inh, FXIa inh mix)
COC(=O)/C=c1/sc2nc3ccccc3n2c1=O	M1 antag -2.5 | M1 antag confirm inactive | mGluR4 antag inactive
CCOC(=O)N1CCN(C(=O)CCNS(=O)(=O)c2cc(Br)cnc2N)CC1	none
COC(=O)c1ccc(CSc2nnc(N)s2)cc1	none
O=C(CCCn1c(SCC(=O)c2ccc(Cl)cc2)nc2ccccc2c1=O)NCc1ccco1	none (no result: JNK3 inh)
S=c1[nH]nc(-c2ccco2)n1C1CCCCC1	none
CCn1cc(C2=NOC(C(=O)Nc3cccc(C(C)=O)c3)C2)c(C)n1 (stereo not given)	none
Cc1cccc(NC(=O)c2sc(NC(=O)c3ccco3)c(C#N)c2C)c1C	M1 antag -2.5 | M1 antag confirm inactive | mGluR4 antag inactive
CCOC(=O)c1ccc(N2C(=O)C3ON(c4ccccc4)C(c4ccco4)C3C2=O)cc1 (stereo not given)	none
COc1ccccc1-c1noc(-c2ccccc2)n1	M1 antag -17 | M1 antag confirm 506 | mGluR4 antag inactive
CCCCC(=O)NC1(C(F)(F)F)C(=O)Nc2c1c(=O)[nH]c(=O)n2Cc1ccco1 (stereo not given)	M1 antag -4.7 | M1 antag confirm inactive | mGluR4 antag inactive
CCN(CC)CCN1C(=O)C(=O)/C(=C(/O)c2ccc(F)cc2)C1c1ccncc1 (stereo not given)	none (no result: FXIIa mix inh, FXIa inh mix)
Cc1cccn2c(=O)c3cc(C(=O)NCc4ccco4)c(=N)n(C(C)C)c3nc12	none (no result: JNK3 inh)
CCOC(=O)c1cnc2c(Cl)c(Cl)ccc2c1N1CCN(C)CC1	M1 antag -3.1 | M1 antag confirm inactive | mGluR4 antag inactive
N=c1c(C(=O)NC2CCCC2)cc2c(=O)n3ccccc3nc2n1C1CCCC1	none
Cc1ccc2c(c1)N(CCC(=O)NC1CC1)C(=O)C(C)O2 (stereo not given)	M1 antag -4 | M1 antag confirm inactive | mGluR4 antag inactive
COc1ccc(Br)cc1C1CC(=O)N2CN(C)CSC2=C1C#N (stereo not given)	none
CC1(C)c2ssc(=S)c2-c2ccccc2N1C(=O)c1ccco1	none
CN1CCc2c(n(CC(O)CN3C(=O)c4ccccc4S3(=O)=O)c3ccccc23)C1=O (stereo not given)	none (no result: FXIIa mix inh, FXIa inh mix)
CCOc1ccc(-n2nc(C(=O)N3CCOCC3)c3ccccc3c2=O)cc1	none
CCOC(=O)c1c(NC(=O)CSc2nnc(-c3cccnc3)n2Cc2ccco2)sc(C)c1C	none
Cc1nnc(SCCn2c(N(C)Cc3ccccc3)nc3c2c(=O)n(C)c(=O)n3C)s1	none (no result: FXIIa mix inh, FXIa inh mix)
CC1CCCN(c2nc3c(c(=O)[nH]c(=O)n3C)n2CCSc2ncccn2)C1 (stereo not given)	none
CCOc1ccccc1-c1nc(-c2ccc(C)nc2OC)no1	M1 antag -0.78 (no result: JNK3 inh) | M1 antag confirm inactive | mGluR4 antag inactive
Cc1ccc(OCCSc2nnc(NC(=O)c3ccco3)s2)cc1	M1 antag -3.6 | M1 antag confirm inactive | mGluR4 antag inactive
CC(=O)C1=C(Nc2ccc(C)cc2)CC(C)(O)C(C(C)=O)C1c1ccco1 (stereo not given)	M1 antag -13 | M1 antag confirm inactive | mGluR4 antag inactive
Cc1ccc(CN(CC(=O)NCCc2ccccc2)C(=O)CCCC(=O)Nc2cc(C)on2)cc1	none
Cc1ccc(C)c2[nH]c(=O)c(CN(CC3CCCO3)C(=O)NC3CCCCC3)cc12 (stereo not given)	none
